# Screening results as filed in PubChem.
# AddAB inh = less growth of phage-infected E. coli with AddAB; E. coli expressing H. pylori AddAB, absorbance growth; inhibition, % at 11.9 µM; 0.29% of 330,000 active; AID 435030; in the data active = inhibition above about 12%
# E coli growth-1 = E. coli growth inhibition; OD600 absorbance (test concentration not listed); Escherichia coli growth, OD600, 23 h; stronger effect = lower value; 0.21% of 330,000 active; AID 1053175;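 active = OD600 absorbance below the run mean of sample wells minus 3.6 SD, in any replicate, cut at about 0.56 in these data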
# E coli growth-2 = bacterial growth inhibition, counter-screen for AddAB inhibitors | E. coli V3065 growth, OD600 absorbance, 18 h | inhibition, % at 11.9 µM | 0.27% of 330,000 active | AID 449728;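 active = inhibition above the campaign's mean inhibition across all tested compounds plus 3 SD, cut at about 9.9% in these data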;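 note: uninfected addAB+ strain grown without phage in ampicillin broth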
# Tat export inh = E. coli Tat transport inhibition. E. coli MC4100 TorA-mCherry Tat export, fluorescence. inhibition, % at 10 µM. 0.036% of 340,000 active. AID 488895;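 active = mean replicate inhibition at least 50% and at least half of replicates individually reaching 50%; inconclusive = only one of the two criteria met; inactive = neither criterion met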;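 note: exported cargo escapes ClpAP degradation while cytoplasmic cargo is degraded and loses fluorescence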
# phage Ecoli inh = E. coli growth loss with phage present; growth absorbance; inhibition, % at 11.9 µM; 0.26% of 360,000 active; in the data active = inhibition above about 11%
# AddAB confirm = growth loss of T4-infected E. coli expressing H. pylori AddAB, confirmed; inhibition, % at 11.9 µM; shares compounds with AddAB inh; E. coli V3065 expressing H. pylori AddAB, T4 phage, OD; T4 phage with gene 2 nonsense mutations; 64% of 880 active; AID 488942;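 active = mean inhibition above a set limit taken from the earlier primary screen, cut at about 13% in these data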;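 note: higher means less bacterial growth since AddAB block lets phage replicate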
# RecBCD counter = counter-screen: growth loss of RecBCD+ E. coli with mutant T4 phage; shares compounds with AddAB inh; E. coli V66 + mutant T4 phage, OD growth; inhibition, % at 11.9 µM; 73% of 880 active;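 active = mean inhibition above the mean of solvent-only control wells plus 3 SD, cut at about 4% in these data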;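 note: optical density read after an 18 h incubation at 37 °C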
# Bact viability = counter-screen: bacterial growth inhibition. shares compounds with AddAB inh. bacterial viability, absorbance (AddAB counterscreen). inhibition, % at 11.9 µM. 35% of 880 active; in the data active = inhibition above about 25%
# Numbers stand for hits; . = inactive; ? = inconclusive; / = no result given. An excerpt weighted towards active compounds, which were near 0.51% of everything screened.
SMILES,AddAB inh,E coli growth-1,E coli growth-2,Tat export inh,phage Ecoli inh,AddAB confirm,RecBCD counter,Bact viability
Cc1onc(-c2ccccc2)c1C(=O)OCC(=O)Nc1ccccc1,/,.,/,.,.,/,/,/
O=C(NCc1cccnc1)Nc1cccc(C(F)(F)F)c1,/,.,/,.,.,/,/,/
c1ccc2nc(-c3ccc(N4CCOCC4)cc3)ccc2c1,40,.,43,.,.,.,.,.
CCCCCC[N+](C)(C)CCSSCC[N+](C)(C)CCCCCC,.,.,.,.,.,/,/,/
Cc1cc2cc(CNS(=O)(=O)N(C)C)ccc2[nH]1,34,.,26,.,.,.,.,.
CCOc1ccc(S(=O)(=O)n2cc(F)c(=O)[nH]c2=O)cc1[N+](=O)[O-],24,.,17,.,.,.,.,.
CCOC(=O)C1C2COc3cc(OC)ccc3C2N2C(=O)CN(CC3CCCO3)C(=O)[C@@]12C (stereo not given in full),/,.,/,/,/,/,/,/
CN1CCC(=O)N(C(CSc2ccccc2)c2ccccc2)CC1 (stereo not given),/,.,/,/,/,/,/,/
O=C(NCc1ccc2c(c1)OCO2)Nc1cccc(Cl)c1,.,.,.,.,.,/,/,/
O=C(c1ccccc1)c1c2c(cc3sc4ccccc4[n+]13)-c1cccc3cccc-2c13,16,0.48,.,.,.,89,.,.
CN(C)C(=O)c1cc(Cl)ccc1Sc1cc(Cl)ccc1Cl,.,.,.,.,.,/,/,/
O=C(COc1ccccc1)NCC(c1ccco1)N1CCCCC1 (stereo not given),98,.,98,.,.,.,.,.
O=C(NN=Cc1sc2ccccc2c1O)c1ccccc1,/,.,/,/,/,/,/,/
O=[N+]([O-])c1ccc(N/N=C/c2ccc[nH]2)cc1,12,/,.,.,.,13,.,.
O=[N+]([O-])c1ccc(/C=[N+](\[O-])[C@@H]2CCCC[C@@H]2/[N+]([O-])=C/c2ccc([N+](=O)[O-])o2)o1,.,.,.,.,.,/,/,/
C/C(C=NNC(=O)CN1CCN(S(=O)(=O)c2ccc(C)cc2)CC1)=C\c1ccccc1,/,.,/,/,/,/,/,/
Cc1ccc2nc(/C(C#N)=C\c3ccc([N+](=O)[O-])o3)[nH]c2c1,43,.,10,.,.,67,5.2,.
O=C(Nc1ccc2[nH]c(=O)[nH]c2c1)c1ccc([N+](=O)[O-])o1,18,.,19,.,.,57,9.0,.
CN1CCc2cc3c(c4c2[C@H]1[C@H](O)c1ccccc1-4)OCO3,13,/,.,.,.,27,.,.
COc1ccc(N2CCN(C(=O)CSc3nnc4c(C)cc5c(C)cc(C)cc5n34)CC2)cc1,96,.,94,.,.,.,.,.
CCOC(=O)c1cn(CC)c2ccc(Br)cc2c1=O,.,.,.,.,.,/,/,/
CCC[C@@H](CN1CCC[C@H]1CN1C(N)=NC[C@@H]1Cc1ccccc1)N1C[C@@H](Cc2ccccc2)N(CCc2ccc(Cl)c(Cl)c2)C1=N,.,/,.,.,.,/,/,/
O=C(Nc1ccccc1N1CCCC1)c1ccc([N+](=O)[O-])o1,14,.,.,.,.,23,.,.
CC1CN(C(C)CO)C(=O)c2cccc(NC(=O)C3CCCCC3)c2OC1CN(C)Cc1ccc(C(=O)Nc2ccccc2N)cc1 (stereo not given),/,.,/,/,/,/,/,/
O=C(NCCc1ccc(Cl)cc1)C1CCN(S(=O)(=O)c2cccc3nonc23)CC1,.,.,.,.,.,/,/,/
SMILES,AddAB inh,E coli growth-1,E coli growth-2,Tat export inh,phage Ecoli inh,AddAB confirm,RecBCD counter,Bact viability
CCOC(=O)c1ccccc1NC(=O)CSc1ccc(-c2ccccn2)nn1,13,.,13,.,.,.,7.8,.
COc1ccc2c(Cl)c(C(=O)NN=Cc3ccncc3)sc2c1,/,.,/,/,/,/,/,/
CC(=O)N(/N=C/c1ccc([N+](=O)[O-])o1)c1nc2ccccc2c(=O)n1-c1ccccc1,15,/,11,.,.,29,.,.
CCOC(=O)CN=C1CC(C)(C)CC2=C1Sc1ncnc(N(C)C)c1N2,20,.,43,.,/,.,.,.
CO[C@@]12[C@H](COC(N)=O)C3=C(C(=O)C(C)=C(N)C3=O)N1C[C@@H]1N[C@@H]12,15,/,14,.,.,77,16,70
O=C(CCN1CCN(c2ccccc2)CC1)N/N=C/c1ccc([N+](=O)[O-])o1,26,/,.,.,.,78,.,.
